# How the values were obtained:
# Test in all cases: DAPPL (digital affinity profiling via proximity ligation, sequencing); 10 mM Tris-HCl pH 7.5, 50 mM NaCl, 1 mM DTT, 4% glycerol, room temperature, 30 min; GST-TFs on glutathione beads, 16-mer random dsDNA library, 0.1% formaldehyde crosslink after washing; high values mean tight binding
# FLI1 = molecular target: T1, FLI1 (Homo sapiens, UniProt Q01543 1-452); settings: protein: recombinant; tags: N-terminal GST; dsDNA, one strand shown
# T1 sequence: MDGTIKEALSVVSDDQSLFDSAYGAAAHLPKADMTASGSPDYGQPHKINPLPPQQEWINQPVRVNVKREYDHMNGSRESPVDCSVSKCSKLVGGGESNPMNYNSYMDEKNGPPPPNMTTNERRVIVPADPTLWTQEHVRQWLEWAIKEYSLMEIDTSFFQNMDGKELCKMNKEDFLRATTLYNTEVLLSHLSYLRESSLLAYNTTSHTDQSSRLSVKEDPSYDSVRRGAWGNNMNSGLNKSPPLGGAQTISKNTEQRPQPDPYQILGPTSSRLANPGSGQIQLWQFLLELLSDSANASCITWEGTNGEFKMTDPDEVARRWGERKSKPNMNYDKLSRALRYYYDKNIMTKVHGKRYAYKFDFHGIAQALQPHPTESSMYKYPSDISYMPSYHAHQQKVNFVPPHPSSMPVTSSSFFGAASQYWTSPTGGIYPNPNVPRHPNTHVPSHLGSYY
# How it was run: (§1)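 Human transcription factors fused to GST were expressed in yeast, captured on glutathione beads, given DNA barcodes and pooled with a GST-only negative control. Pools were incubated with 200 nmole of a 16-mer random double-stranded DNA library in Tris/NaCl/DTT/glycerol buffer at room temperature for 30 min. They were then washed, crosslinked with 0.1% formaldehyde, proximity-ligated (BsaI/T4 ligase, 1 h, 37 °C), PCR-amplified and sequenced on an Illumina NextSeq500. Binding signal is each 6-mer's read frequency for a factor divided by its frequency for the GST control.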
# ELK1 = molecular target: T2, ELK1 (Homo sapiens, UniProt P19419 1-428); settings: protein: recombinant; tags: N-terminal GST; dsDNA, one strand shown
# T2 sequence: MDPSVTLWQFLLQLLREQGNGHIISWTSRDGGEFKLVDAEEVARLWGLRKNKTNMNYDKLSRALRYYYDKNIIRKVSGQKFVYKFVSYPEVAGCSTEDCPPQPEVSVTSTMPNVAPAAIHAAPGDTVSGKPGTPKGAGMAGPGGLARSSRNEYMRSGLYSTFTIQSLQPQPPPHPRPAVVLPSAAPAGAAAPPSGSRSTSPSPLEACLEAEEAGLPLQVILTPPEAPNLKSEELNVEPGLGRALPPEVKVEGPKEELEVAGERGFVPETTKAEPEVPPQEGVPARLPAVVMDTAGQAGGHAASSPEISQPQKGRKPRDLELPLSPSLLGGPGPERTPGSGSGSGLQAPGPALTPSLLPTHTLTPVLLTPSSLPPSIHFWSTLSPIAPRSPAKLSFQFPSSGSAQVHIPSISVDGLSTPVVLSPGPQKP
# How it was run: as §1
# GABPA = molecular target: T3, GABPA (Homo sapiens, UniProt Q06546 1-454); settings: protein: recombinant; tags: N-terminal GST; dsDNA, one strand shown
# T3 sequence: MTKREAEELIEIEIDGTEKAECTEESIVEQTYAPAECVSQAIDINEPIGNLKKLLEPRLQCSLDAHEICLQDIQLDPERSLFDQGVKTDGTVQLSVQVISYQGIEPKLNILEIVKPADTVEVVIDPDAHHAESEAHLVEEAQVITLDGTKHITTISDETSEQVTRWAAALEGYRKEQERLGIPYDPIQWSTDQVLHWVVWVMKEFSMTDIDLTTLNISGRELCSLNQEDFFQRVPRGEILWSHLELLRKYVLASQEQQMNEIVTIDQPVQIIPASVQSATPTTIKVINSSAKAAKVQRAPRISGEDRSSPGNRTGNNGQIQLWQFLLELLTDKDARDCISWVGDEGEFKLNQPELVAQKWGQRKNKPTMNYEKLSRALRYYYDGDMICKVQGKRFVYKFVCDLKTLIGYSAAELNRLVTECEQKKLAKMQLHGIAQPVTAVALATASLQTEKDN
# How it was run: as §1
# ERG = molecular target: T4, ERG (Homo sapiens, UniProt P11308 1-479); settings: protein: recombinant; tags: N-terminal GST; dsDNA, one strand shown
# T4 sequence: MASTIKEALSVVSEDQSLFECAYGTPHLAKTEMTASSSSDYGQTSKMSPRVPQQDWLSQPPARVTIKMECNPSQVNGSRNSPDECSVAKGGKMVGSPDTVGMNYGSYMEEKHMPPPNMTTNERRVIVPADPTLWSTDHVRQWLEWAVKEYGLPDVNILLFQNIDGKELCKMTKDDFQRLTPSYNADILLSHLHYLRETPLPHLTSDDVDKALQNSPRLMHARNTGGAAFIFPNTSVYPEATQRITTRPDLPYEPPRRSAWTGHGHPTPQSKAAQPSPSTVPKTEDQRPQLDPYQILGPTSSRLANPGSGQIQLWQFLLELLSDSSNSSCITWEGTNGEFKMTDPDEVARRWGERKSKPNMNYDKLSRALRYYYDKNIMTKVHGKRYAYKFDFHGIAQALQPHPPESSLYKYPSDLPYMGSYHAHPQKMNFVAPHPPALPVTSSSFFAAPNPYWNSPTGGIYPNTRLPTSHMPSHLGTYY
# How it was run: as §1
# ELF1 = ELF1 (Homo sapiens, UniProt P32519 1-619); settings: protein: recombinant; tags: N-terminal GST; dsDNA, one strand shown
# Chain of ELF1 (P32519 whole entry): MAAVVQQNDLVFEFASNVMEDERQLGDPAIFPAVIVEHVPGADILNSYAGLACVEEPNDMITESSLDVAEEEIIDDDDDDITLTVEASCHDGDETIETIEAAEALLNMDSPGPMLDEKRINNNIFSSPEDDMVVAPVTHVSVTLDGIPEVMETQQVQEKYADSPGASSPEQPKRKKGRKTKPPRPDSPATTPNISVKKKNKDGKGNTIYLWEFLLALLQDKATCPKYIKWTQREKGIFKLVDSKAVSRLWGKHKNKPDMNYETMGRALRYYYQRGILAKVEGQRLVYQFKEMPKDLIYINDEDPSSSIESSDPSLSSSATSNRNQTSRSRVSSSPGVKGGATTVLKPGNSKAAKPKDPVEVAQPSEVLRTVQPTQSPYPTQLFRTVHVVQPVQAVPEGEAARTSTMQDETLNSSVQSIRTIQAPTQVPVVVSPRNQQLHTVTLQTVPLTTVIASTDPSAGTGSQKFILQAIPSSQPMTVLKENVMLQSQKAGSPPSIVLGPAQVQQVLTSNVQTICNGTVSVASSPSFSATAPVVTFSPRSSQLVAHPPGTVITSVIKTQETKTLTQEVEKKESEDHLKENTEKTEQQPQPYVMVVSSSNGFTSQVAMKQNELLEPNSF
# How it was run: as §1
# EHF = molecular target: T5, EHF (Homo sapiens, UniProt Q9NZC4 1-300); settings: protein: recombinant; tags: N-terminal GST; dsDNA, one strand shown
# T5 sequence: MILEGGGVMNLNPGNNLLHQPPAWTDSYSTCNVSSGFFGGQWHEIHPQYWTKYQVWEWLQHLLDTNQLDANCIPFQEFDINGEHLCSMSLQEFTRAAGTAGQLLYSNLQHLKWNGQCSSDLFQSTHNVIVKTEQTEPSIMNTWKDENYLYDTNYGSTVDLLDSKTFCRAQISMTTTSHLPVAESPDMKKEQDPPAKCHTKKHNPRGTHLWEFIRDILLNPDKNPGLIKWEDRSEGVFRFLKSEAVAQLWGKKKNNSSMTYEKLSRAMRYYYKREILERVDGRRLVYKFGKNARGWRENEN
# How it was run: as §1
# SPI1 = SPI1 (Homo sapiens, UniProt P17947 1-270); settings: protein: recombinant; tags: N-terminal GST; dsDNA, one strand shown
# How it was run: as §1
# SPIB = SPIB (Homo sapiens, UniProt Q01892 1-262); settings: protein: recombinant; tags: N-terminal GST; dsDNA, one strand shown
# Chain of SPIB (Q01892 whole entry): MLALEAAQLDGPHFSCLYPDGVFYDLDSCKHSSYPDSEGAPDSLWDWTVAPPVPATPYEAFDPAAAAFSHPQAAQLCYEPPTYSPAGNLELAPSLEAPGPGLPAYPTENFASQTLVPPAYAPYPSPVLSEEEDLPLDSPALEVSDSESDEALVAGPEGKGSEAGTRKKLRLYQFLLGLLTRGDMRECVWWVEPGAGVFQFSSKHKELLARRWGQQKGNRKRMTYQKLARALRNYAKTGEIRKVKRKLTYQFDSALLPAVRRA
# How it was run: as §1
# ELK3 = molecular target: T6, ELK3 (Homo sapiens, UniProt P41970 1-407); settings: protein: recombinant; tags: N-terminal GST; dsDNA, one strand shown
# T6 sequence: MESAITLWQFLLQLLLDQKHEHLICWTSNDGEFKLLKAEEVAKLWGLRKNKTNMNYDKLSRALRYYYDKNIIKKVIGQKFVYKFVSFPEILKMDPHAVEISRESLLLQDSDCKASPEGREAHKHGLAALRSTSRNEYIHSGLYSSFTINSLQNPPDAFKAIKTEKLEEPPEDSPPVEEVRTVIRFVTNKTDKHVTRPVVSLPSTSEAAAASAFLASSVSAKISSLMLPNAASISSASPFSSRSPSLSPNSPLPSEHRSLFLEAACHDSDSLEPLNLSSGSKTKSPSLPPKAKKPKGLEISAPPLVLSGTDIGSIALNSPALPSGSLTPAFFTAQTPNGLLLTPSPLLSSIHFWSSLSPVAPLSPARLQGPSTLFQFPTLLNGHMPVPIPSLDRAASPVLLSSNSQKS
# How it was run: as §1
# FEV = molecular target: T7, FEV (Homo sapiens, UniProt Q99581 1-238); settings: protein: recombinant; tags: N-terminal GST; dsDNA, one strand shown
# T7 sequence: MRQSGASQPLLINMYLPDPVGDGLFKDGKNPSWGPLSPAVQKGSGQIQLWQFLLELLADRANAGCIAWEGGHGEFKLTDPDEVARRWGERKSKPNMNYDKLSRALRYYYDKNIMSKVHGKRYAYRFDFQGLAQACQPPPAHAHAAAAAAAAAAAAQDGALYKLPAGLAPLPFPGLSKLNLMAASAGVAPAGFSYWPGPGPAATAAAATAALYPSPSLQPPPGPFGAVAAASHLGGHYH
# How it was run: as §1
# ETV5 = ETV5 (Homo sapiens, UniProt P41161 1-510); settings: protein: recombinant; tags: N-terminal GST; dsDNA, one strand shown
# Chain of ETV5 (P41161 whole entry): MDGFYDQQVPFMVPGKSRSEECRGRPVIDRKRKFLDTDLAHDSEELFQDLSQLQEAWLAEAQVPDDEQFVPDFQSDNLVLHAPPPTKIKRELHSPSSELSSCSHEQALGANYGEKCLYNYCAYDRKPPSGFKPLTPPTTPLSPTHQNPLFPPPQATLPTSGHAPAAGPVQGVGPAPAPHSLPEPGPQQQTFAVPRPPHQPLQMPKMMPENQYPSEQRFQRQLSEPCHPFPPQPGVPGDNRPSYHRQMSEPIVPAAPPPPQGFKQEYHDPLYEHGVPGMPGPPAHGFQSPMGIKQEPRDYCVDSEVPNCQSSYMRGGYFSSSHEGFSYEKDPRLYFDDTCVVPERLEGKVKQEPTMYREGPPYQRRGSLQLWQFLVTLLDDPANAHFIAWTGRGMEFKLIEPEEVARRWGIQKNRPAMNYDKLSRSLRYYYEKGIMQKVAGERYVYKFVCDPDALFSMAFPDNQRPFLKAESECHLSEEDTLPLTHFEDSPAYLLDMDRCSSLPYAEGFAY
# How it was run: as §1
# HSF1 = HSF1 (Homo sapiens, UniProt Q00613 1-529); settings: protein: recombinant; tags: N-terminal GST; chain copies: 3; dsDNA, one strand shown
# Chain of HSF1 (Q00613 whole entry): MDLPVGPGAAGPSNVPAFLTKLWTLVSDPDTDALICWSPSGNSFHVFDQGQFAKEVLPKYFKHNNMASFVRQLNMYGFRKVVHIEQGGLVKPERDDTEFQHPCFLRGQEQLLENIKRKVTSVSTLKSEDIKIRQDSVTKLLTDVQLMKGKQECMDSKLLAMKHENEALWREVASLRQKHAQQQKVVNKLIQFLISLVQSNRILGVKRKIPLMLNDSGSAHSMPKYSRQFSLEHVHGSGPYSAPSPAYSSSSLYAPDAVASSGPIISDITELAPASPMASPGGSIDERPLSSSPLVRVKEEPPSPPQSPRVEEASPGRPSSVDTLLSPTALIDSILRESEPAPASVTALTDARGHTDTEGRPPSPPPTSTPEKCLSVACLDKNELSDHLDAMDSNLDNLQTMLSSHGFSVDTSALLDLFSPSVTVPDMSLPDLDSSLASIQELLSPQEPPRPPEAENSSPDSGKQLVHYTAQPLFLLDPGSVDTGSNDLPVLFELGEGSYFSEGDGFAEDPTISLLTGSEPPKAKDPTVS
# How it was run: as §1
# SPIC = molecular target: T8, SPIC (Homo sapiens, UniProt Q8N5J4 1-248); settings: protein: recombinant; tags: N-terminal GST; dsDNA, one strand shown
# T8 sequence: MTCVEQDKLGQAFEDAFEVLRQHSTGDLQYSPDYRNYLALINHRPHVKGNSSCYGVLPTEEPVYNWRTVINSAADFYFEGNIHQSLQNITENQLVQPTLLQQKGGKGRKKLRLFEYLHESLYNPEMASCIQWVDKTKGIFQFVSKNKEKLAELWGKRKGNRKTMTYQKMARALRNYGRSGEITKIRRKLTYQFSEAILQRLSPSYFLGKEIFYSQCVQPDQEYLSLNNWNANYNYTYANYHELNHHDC
# How it was run: as §1
# ELF4 = ELF4 (Homo sapiens, UniProt Q99607 1-663); settings: protein: recombinant; tags: N-terminal GST; dsDNA, one strand shown
# Chain of ELF4 (Q99607 whole entry): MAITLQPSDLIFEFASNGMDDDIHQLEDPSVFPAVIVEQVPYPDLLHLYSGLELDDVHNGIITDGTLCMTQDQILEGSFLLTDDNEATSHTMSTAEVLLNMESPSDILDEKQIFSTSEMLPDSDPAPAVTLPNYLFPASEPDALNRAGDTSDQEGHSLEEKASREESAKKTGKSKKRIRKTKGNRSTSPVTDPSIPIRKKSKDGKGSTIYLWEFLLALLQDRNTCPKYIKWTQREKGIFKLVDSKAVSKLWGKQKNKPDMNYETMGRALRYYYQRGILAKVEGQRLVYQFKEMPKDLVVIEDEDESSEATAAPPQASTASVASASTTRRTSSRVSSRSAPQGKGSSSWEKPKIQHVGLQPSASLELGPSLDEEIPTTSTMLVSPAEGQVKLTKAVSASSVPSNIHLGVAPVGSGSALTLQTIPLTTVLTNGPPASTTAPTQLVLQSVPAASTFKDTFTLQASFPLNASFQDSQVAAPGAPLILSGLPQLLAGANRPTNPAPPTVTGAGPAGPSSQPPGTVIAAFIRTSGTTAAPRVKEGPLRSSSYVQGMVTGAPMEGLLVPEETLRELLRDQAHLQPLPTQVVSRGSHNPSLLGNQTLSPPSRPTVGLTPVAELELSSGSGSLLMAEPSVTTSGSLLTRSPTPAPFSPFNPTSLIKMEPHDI
# How it was run: as §1
# ELK4 = molecular target: T9, ELK4 (Homo sapiens, UniProt P28324-2 1-405); settings: protein: recombinant; tags: N-terminal GST; dsDNA, one strand shown
# T9 sequence: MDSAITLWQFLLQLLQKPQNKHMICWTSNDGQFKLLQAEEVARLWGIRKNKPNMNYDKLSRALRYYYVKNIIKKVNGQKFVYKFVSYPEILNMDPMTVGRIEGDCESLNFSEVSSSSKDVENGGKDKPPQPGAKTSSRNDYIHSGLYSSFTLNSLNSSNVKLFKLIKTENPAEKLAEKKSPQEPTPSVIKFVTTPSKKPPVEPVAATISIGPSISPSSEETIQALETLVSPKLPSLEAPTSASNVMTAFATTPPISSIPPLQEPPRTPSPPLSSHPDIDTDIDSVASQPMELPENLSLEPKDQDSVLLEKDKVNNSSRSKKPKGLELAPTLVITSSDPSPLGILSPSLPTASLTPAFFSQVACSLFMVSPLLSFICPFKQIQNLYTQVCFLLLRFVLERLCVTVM
# How it was run: as §1
# ETV2 = molecular target: T10, ETV2 (Homo sapiens, UniProt O00321 1-342); settings: protein: recombinant; tags: N-terminal GST; dsDNA, one strand shown
# T10 sequence: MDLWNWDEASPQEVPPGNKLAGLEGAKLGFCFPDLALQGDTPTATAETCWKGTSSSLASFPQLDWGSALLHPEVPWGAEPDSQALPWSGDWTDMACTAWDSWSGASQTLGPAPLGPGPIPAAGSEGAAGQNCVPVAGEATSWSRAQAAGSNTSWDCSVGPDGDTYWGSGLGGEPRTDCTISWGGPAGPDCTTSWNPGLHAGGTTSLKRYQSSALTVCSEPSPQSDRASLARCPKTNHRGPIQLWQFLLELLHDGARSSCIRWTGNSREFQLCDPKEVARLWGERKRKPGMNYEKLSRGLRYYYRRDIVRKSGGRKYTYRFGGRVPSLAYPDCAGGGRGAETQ
# How it was run: as §1
# ELF3 = molecular target: T11, ELF3 (Homo sapiens, UniProt P78545 1-371); settings: protein: recombinant; tags: N-terminal GST; dsDNA, one strand shown
# T11 sequence: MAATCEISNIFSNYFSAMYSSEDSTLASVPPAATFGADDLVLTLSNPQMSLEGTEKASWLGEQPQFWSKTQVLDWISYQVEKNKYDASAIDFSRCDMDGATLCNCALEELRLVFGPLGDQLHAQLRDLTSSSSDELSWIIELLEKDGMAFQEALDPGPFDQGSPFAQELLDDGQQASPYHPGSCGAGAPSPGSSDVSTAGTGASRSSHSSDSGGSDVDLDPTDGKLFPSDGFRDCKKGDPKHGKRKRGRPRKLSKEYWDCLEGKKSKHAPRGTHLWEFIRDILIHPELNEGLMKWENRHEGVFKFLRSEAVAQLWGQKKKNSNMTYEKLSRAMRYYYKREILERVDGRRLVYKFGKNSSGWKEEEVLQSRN
# How it was run: as §1
# CRX = CRX (Homo sapiens, UniProt O43186 1-299); settings: protein: recombinant; tags: N-terminal GST; dsDNA, one strand shown
# Chain of CRX (O43186 whole entry): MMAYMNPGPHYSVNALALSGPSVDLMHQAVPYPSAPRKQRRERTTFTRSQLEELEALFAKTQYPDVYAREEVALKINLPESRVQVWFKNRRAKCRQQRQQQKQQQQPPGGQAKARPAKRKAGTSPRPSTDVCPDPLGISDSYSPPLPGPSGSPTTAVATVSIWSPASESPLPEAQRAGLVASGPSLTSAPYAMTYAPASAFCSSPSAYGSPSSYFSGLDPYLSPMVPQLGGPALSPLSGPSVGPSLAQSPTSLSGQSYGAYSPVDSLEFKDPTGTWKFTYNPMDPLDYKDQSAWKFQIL
# How it was run: as §1
# ETV1 = ETV1 (Homo sapiens, UniProt P50549 1-477); settings: protein: recombinant; tags: N-terminal GST; dsDNA, one strand shown
# Chain of ETV1 (P50549 whole entry): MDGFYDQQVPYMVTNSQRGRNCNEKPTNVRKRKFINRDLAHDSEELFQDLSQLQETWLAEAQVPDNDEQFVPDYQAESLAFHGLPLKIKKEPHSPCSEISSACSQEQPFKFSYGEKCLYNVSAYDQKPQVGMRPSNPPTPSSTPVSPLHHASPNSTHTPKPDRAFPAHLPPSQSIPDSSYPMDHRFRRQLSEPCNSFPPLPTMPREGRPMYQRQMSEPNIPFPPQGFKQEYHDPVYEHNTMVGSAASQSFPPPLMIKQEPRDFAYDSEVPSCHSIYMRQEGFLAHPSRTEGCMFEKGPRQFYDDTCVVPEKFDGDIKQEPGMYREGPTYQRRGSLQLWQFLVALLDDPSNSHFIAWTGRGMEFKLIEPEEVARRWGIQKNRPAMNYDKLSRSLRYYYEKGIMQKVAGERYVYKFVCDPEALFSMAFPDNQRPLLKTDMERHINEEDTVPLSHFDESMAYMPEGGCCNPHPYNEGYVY
# How it was run: as §1
sequence,measurement,setting,value
GCTCTC,binding signal,FLI1,"1.43 fold enrichment (6-mer frequency, TF over GST control)"
same,binding signal,ELK1,"1.5 fold enrichment (6-mer frequency, TF over GST control)"
same,binding signal,GABPA,"1.53 fold enrichment (6-mer frequency, TF over GST control)"
same,binding signal,ERG,"1.42 fold enrichment (6-mer frequency, TF over GST control)"
same,binding signal,ELF1,"1.47 fold enrichment (6-mer frequency, TF over GST control)"
same,binding signal,EHF,"1.34 fold enrichment (6-mer frequency, TF over GST control)"
same,binding signal,SPI1,"1.35 fold enrichment (6-mer frequency, TF over GST control)"
same,binding signal,SPIB,"1.29 fold enrichment (6-mer frequency, TF over GST control)"
same,binding signal,ELK3,"1.46 fold enrichment (6-mer frequency, TF over GST control)"
same,binding signal,FEV,"1.47 fold enrichment (6-mer frequency, TF over GST control)"
same,binding signal,ETV5,"1.28 fold enrichment (6-mer frequency, TF over GST control)"
same,binding signal,HSF1,"1.42 fold enrichment (6-mer frequency, TF over GST control)"
same,binding signal,SPIC,"1.33 fold enrichment (6-mer frequency, TF over GST control)"
same,binding signal,ELF4,"1.45 fold enrichment (6-mer frequency, TF over GST control)"
same,binding signal,ELK4,"1.56 fold enrichment (6-mer frequency, TF over GST control)"
same,binding signal,ETV2,"1.61 fold enrichment (6-mer frequency, TF over GST control)"
same,binding signal,ELF3,"1.35 fold enrichment (6-mer frequency, TF over GST control)"
same,binding signal,CRX,"1.24 fold enrichment (6-mer frequency, TF over GST control)"
same,binding signal,ETV1,"1.57 fold enrichment (6-mer frequency, TF over GST control)"

# From PMC7862700, “An all-to-all approach to the identification of sequence-specific readers for epigenetic DNA modifications on cytosine”
